We go through 26 compounds from PubChem BioAssay (NCI).

The panel holds about 83,000 compounds, 20% with a hit somewhere; the sample as a whole holds those more often.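 Treatment: one concentration, 48 hours, 96-well format. Scoring: percent growth, with anything below 10 considered active.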 Values without a mark were called inactive. The source made the active and inactive calls.

The test concerns HL-60(TB) leukemia. In words: NCI-60 one-dose screen, 48 h (100 = growth as untreated, 0 = no growth, -100 = all killed). The conditions noted are these: 10 µM unless noted.
Take `CC(=O)Nc1cccc(Nc2nc(N[C@H](C)c3ccccc3)c3ccccc3n2)c1`: the growth is 13.6%.

As for `N#Cc1c(-c2ccc(Br)cc2)cc(-c2c[nH]c3ccccc23)nc1N`, the growth was 28.8%.

For `CCOC(=O)c1c(Nc2ccccc2)nn2c(-c3ccc(Cl)cc3)ccnc12`, the growth was 86.7%.

Turning to `COc1cc(O)c2c(c1)[C@H]1O[C@@H]1C[C@H](O)[C@H](O)C(=O)/C=C\C[C@H](C)OC2=O`, the growth is 0.185% (active).

Take `NC1[C@H]2CN(c3cnc(C(=O)Nc4cc(F)cc5cccnc45)cn3)C[C@@H]12` (stereo partly specified): the growth was 11.5%.

With `Clc1ccc2oc3c(NCCCn4ccnc4)c4ccccc4nc3c2c1`, the growth was 29%.

Turning to `NS(=O)(=O)c1ccc(Nc2nc(SCC(=O)c3ccc(Cl)cc3)nc3c2CCCC3)cc1`, the growth is 59.3%.

Consider `Cc1ccc(C(=O)NN2C(=O)/C(=C/C=C/c3ccco3)SC2=S)cc1`, for which the growth was 30.4%.

As for `CN(C)C(=O)C1=NC(CO)C(=O)N(c2ccc(Cl)cc2)N1` (stereo unspecified), the growth was 110%.

Regarding `CC(C)Sc1nc(Nc2ccc(S(N)(=O)=O)cc2)c(C#N)c(-c2ccc(F)cc2)n1`, the growth was 45.4%.

Consider `N/C(=N\C(N)=N\c1nc2ccccc2s1)c1cccc(F)c1`, for which the growth was 83% [5 µM].

`CNC(=O)c1cc(Oc2ccc3nc(NC(=O)c4cc(N5CCOCC5)cc(C(F)(F)F)c4)sc3c2)ccn1`: the growth is 68%.

With `C/C(=N/N)c1nnn(-c2ccc(Br)cc2)c1C`, the growth is 102%.

For `CCNC(=O)Oc1ccc(/C(=C(/C)c2ccc(Cl)cc2)c2ccc(OCCN3CCCCCC3)cc2)cc1`, the growth is 1.41% (active).

As for `CC(C)(O)c1cncc(-c2ccc3ncnc(N4CCc5cc(F)c(Cl)cc54)c3c2)c1`, the growth is 1.38% (active).

Regarding `Oc1cccc2ccc(-c3nnc(SCc4ccc(O)c5ncccc45)n3-c3ccccc3)nc12`, the growth is 3.4% (active).

Take `Cc1ccc(-c2csc(N/N=C/c3nc4ccccc4n3C3CC3)n2)cc1`: the growth is 7.25% (active).

With `CS(=O)(=O)c1ccc(-c2nc3ccccn3c2/C=N/Nc2nc(-c3ccc(Br)cc3)cs2)cc1`, the growth is 107%.

Consider `Oc1ccc(CSc2nnc(-c3ccncc3)n2-c2ccccc2)c2cccnc12`, for which the growth was 10.9%.

Turning to `NS(=O)(=O)c1ccc(Nc2nc(N/N=C/c3ccc(Cl)cc3)nc(Nc3ccccc3)n2)cc1`, the growth is 72.5%.

For the compound `COC1=C(c2ccccc2)C(=O)C(OC)=C(c2ccccc2)C1=O`, the growth is 5.79% (active).

`O=c1[nH]c(Sc2sc3ccc(Cl)cc3c2CBr)nc(=S)[nH]1`: the growth is 21.7%.

For the compound `Clc1ccc2c(NCCCn3ccnc3)c3oc4ccc(Cl)cc4c3nc2c1`, the growth is 78.6%.

Take `O=C1/C(=C/C2=Cc3ccccc3OC2)SC(=S)N1c1ccc(F)cc1`: the growth was 95.2%.

Turning to `COc1ccc(CN2C(=O)/C(=C/c3nc(CO)cs3)SC2=S)cc1`, the growth is 58.9%.

For the compound `COc1ccc(-c2cc(-c3ccc(N4CCOCC4)cc3)n3c(n2)nc2ccccc23)cc1OC`, the growth was 71%.
